The results in this text go back to PubChem BioAssay (NCATS).

Molecules are shown by their SMILES. Results filed as inconclusive are left out. Where a call stands in place of a potency, no number is given. Active and inactive are the calls of the source. The call rests on the fitted dose curve; in most records, active means well fitted inhibition curve with a large enough effect; inconclusive means small, poorly fitted or top-dose-only effect; inactive means flat fitted curve, though single readings scatter.

In the assay the target is Calcium and integrin-binding protein 1 (Homo sapiens) (UniProt Q99828). The assay can be described thus: Primary qHTS for Identification of Calcium Integrin Binding Protein 1 (CIB1) Competitor (AID 1508620).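 Further: GST tagged CIB1 binding a fluorescein labelled alphaIIb integrin peptide tracer; top concentration of the series differs between compounds.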 Conditions: CIB1-GST / FITC-alphaIIb peptide fluorescence polarization; series mostly up to 114 µM. In a few lines: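 CIB1-GST (1 uM final) and compound incubated 15 min at room temperature before adding FITC-alphaIIb peptide tracer (100 nM final). Competition for binding read by fluorescence polarization (ex 480, em 540) after another 15 min at room temperature.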
Sequence of Calcium and integrin-binding protein 1 (Homo sapiens) (Q99828 whole entry, looked up): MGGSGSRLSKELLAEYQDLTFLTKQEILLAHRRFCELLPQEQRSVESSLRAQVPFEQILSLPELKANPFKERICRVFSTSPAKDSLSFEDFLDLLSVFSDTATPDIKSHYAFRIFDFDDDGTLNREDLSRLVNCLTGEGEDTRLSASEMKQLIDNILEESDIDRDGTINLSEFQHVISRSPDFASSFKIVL
Take `C[C@@H]1CC[C@]2(C(=O)O)CC[C@]3(C)C(=CCC4[C@@]5(C)CC[C@H](O)[C@](C)(C(=O)O)C5CC[C@]43C)C2[C@]1(C)O` (some centres undefined): the Potency entry is “inactive”.

On to `CC(C)(Cc1ccccc1)NCC(O)c1ccc(O)c(NS(C)(=O)=O)c1` (centres undefined), for which the Potency entry is “inactive”.

In the case of `CCCCNc1ncc(C(=O)NCc2ccc(-n3ccnc3)cc2)c(NC2CCC(O)CC2)n1` (centres undefined), the Potency result is “inactive”.

In the case of `CCc1cnc(N2CCC(c3nc(COc4ccc(-n5cnnn5)cc4)cs3)CC2)nc1`, the Potency entry was “inactive”.

As to `COc1cc(N(C)CCN(C)C)c(N)cc1Nc1nccc(-c2cn(C)c3ccccc23)n1`, the Potency entry is “inactive”.

For `CC1=C2C[C@@]3(C)C(CCC[C@@H]3C)C(O)C2OC1=O` (some centres undefined), the Potency result was “inactive”.

As to `CC(=O)C1=C(O)C=C2Oc3c(C(C)=O)c(O)c(C)c(O)c3[C@]2(C)C1=O`, the Potency result is “inactive”.

`CCOc1ccc(-n2c([C@@H](C)N(Cc3cccnc3)C(=O)Cc3ccc(OC(F)(F)F)cc3)nc3ncccc3c2=O)cc1`: the Potency entry is “inactive”.

In the case of `C=C(C)C1=C[C@@]2(C)C(=CC1=O)CC[C@@H](O)[C@@H]2C`, the Potency result is “inactive”.

As to `COc1cc(-c2nc(N[C@H](CO)Cc3ccccc3)ccc2C(=O)NCCOc2ccccc2)cc(OC)c1OC`, the Potency result is “inactive”.

In the case of `CCc1ccccc1OC[C@@H](O)CN[C@H]1CCCc2ccccc21`, the Potency entry was “inactive”.

Consider `O=S(=O)(c1ccccc1)N(CC(F)(F)F)c1ccc(C(O)(C(F)(F)F)C(F)(F)F)cc1`, for which the Potency result was “inactive”.

As to `COc1ccc2[nH]c(=O)c3c(c2c1)OC(C)(C)C=C3`, the Potency entry is “inactive”.

Consider `CCC[C@@]1(CCc2ccccc2)CC(O)=C([C@H](CC)c2cccc(NS(=O)(=O)c3ccc(C(F)(F)F)cn3)c2)C(=O)O1`, for which the Potency entry was “inactive”.
